# Results taken from publication PMC12751014, “Non-Catalytic Inhibitors of the p38/MK2 Interface: Repurposing Approved Drugs to Target Neuroinflammation in Alzheimer’s Disease” (Journal of Medicinal Chemistry, 2025).
# About 50 (3%) of roughly 1,900 compounds showed an effect of 50% or more. The entries come from a sample that favours strong results as a whole.
# Molecular target: p38/MK2 protein–protein interaction (VF-p38α / GST-MK2) (Homo sapiens, UniProt Q16539)
# Experiment: primary screen, percent of control activity; higher = less effect of the substance
# Design: species or system HEK293T cell lysate transfected with VF-p38α and GST-MK2; unclear (methods say 'quintuplet replicates')
# Procedure: The TR-FRET assay was conducted in a 1536-well plate (Corning, catalog no. 3724) with HEK293T cell lysate transfected with VF-p38α and GST-MK2. Cell-lysate concentration was optimized with a titration experiment. Anti-Flag-Tb and anti-GST-d2 antibodies (Revvity, catalog no. 61FGBTLB) were used to couple p38α and MK2, respectively. A multiple-drop Combi dispenser (Thermo Scientific) combined reaction mixtures in quintuplet replicates. The TR-FRET signals were measured using a BMG Labtech PHERAstar FSX plate reader and normalized to the percent of DMSO control.
# p38/MK2 protein–protein interaction (VF-p38α / GST-MK2), sequence (Q16539 2-360 limits assumed): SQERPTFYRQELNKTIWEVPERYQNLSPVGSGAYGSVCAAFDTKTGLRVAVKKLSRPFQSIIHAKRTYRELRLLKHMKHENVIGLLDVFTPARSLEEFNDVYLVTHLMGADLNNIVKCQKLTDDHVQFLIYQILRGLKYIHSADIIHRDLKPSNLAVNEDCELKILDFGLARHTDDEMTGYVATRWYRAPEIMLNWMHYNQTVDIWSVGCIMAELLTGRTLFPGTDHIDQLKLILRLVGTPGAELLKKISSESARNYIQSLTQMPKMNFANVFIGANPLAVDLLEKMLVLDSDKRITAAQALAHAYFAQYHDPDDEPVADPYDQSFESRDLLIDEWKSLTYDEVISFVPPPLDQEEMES
row,Compound,Pct of control
1,NC(=O)N1c2ccccc2C=Cc2ccccc21,93.5%
2,CC(=O)O.Cc1cc2c(C(C)C)c(O)c(O)c(C=O)c2c(O)c1-c1c(C)cc2c(C(C)C)c(O)c(O)c(C=O)c2c1O [S2812],29.9%
3,O=c1c(O)c(-c2cc(O)c(O)c(O)c2)oc2cc(O)cc(O)c12,43.2%
4,CC(C)c1cc(C(C)C)c(CC(=O)NS(=O)(=O)Oc2c(C(C)C)cccc2C(C)C)c(C(C)C)c1,36.9%
5,Cc1cccc(N(C)C(=S)Oc2ccc3ccccc3c2)c1,101%
6,O=C1CC(=O)c2c(Cl)c(Cl)c(Cl)c(Cl)c21,32.6%
7,O=C(COc1cccc2c(=O)[nH]ccc12)c1ccccc1,89.7%
8,Cc1cc(C(C#N)c2ccc(Cl)cc2)c(Cl)cc1NC(=O)c1cc(I)cc(I)c1[O-].[Na+] (centres unmarked),46.2%
9,CNCC(O)c1ccc(O)c(O)c1.O=C(O)C(O)C(O)C(=O)O (centres unmarked),92.6%
10,Cl.O=S(=O)(c1cccc2cnccc12)N1CCCNCC1,93.6%
11,Cc1ccc(C(=O)N(CCCN)C(c2nc3cc(Cl)ccc3c(=O)n2Cc2ccccc2)C(C)C)cc1 (centres unmarked),97.1%
12,NC(N)=NS(=O)(=O)c1ccc(N)cc1,105%
13,COc1cc2nccc(Oc3ccc(NC(=O)C4(C(=O)Nc5ccc(F)cc5)CC4)cc3)c2cc1OC.O=C(O)CC(O)C(=O)O,72.9%
14,COC(=O)C1=C(C)NC(C)=C(C(=O)OC)C1c1ccccc1[N+](=O)[O-],87%
15,Clc1ccc(CCC(Cn2ccnc2)Sc2c(Cl)cccc2Cl)cc1.O=[N+]([O-])O (centres unmarked),90.3%
16,CCC1OC(=O)C(C)C(OC2CC(C)(OC)C(O)C(C)O2)C(C)C(OC2OC(C)CC(N(C)C)C2O)C(C)(O)CC(C)C(=NOCOCCOC)C(C)C(O)C1(C)O (centres unmarked),103%
17,Cc1ccc(Cl)cc1N(CC(=O)Nc1c(F)cccc1F)S(C)(=O)=O,91.8%
18,CC(C)(C)NC[C@H](O)COc1nsnc1N1CCOCC1.O=C(O)C=CC(=O)O,94.2%
19,O=C(Nc1ccncc1)c1cc([N+](=O)[O-])ccc1Cl,103%
20,COC(=O)Nc1nc2ccc(C(=O)c3cccs3)cc2[nH]1,97.5%
21,CN1CCN(C2CCN(C(=O)Nc3cc(Oc4ccc(NC(=O)C5(C(=O)Nc6ccc(F)cc6)CC5)c(F)c4)ccn3)CC2)CC1,46.1%
22,O=P1(NCCCl)OCCCN1CCCl (centres unmarked),91.1%
23,CC(=O)Oc1cc2c(s1)CCN(C(C(=O)C1CC1)c1ccccc1F)C2 (centres unmarked),87.9%
24,CCOc1nc2cccc(C(=O)O)c2n1Cc1ccc(-c2ccccc2-c2nc(=O)o[nH]2)cc1,94.5%
25,C[C@@H]1C/C=C/C=C/C=C/C=C/[C@H](O[C@@H]2O[C@H](C)[C@@H](O)[C@H](N)[C@@H]2O)C[C@@H]2O[C@](O)(C[C@@H](O)C[C@H]3O[C@@H]3/C=C/C(=O)O1)C[C@H](O)[C@H]2C(=O)O,97.8%
26,CC1(C)CCC2=C(O1)c1ccccc1C(=O)C2=O,102%

row,Compound,Pct of control
1,COC(=O)Nc1nc2ccc(Sc3ccccc3)cc2[nH]1,96.8%
2,O=[N+]([O-])C=Cc1ccc2c(c1)OCO2,40.3%
3,CC(COc1ccccc1)N(CCCl)Cc1ccccc1.Cl (centres unmarked),85.4%
4,Nc1ccc(-c2ccc3ncc4ccc(=O)n(-c5cccc(C(F)(F)F)c5)c4c3c2)cn1,87.9%
5,Cc1nn(-c2ccccc2)c(C)c1C=NN1CCN(Cc2ccccc2)CC1,85.5%
6,CCOc1nc2cccc(C(=O)O)c2n1Cc1ccc(-c2ccccc2-c2nn[nH]n2)cc1,95%
7,CCOC(=O)[C@H](CCc1ccccc1)N[C@H]1CS[C@H](c2cccs2)CN(CC(=O)O)C1=O.Cl,77.1%
8,Nc1nccc(Oc2ccc(NC(=O)c3c[nH]cc(-c4ccc(F)cc4)c3=O)cc2F)c1Cl,73.2%
9,NNC(=O)c1ccncc1,86.5%
10,CCn1cc(C(=O)O)c(=O)c2ccc(C)nc21,103%
11,COc1cc2c(cc1-c1c(C)noc1C)ncc1[nH]c(=O)n(C(C)c3ccccn3)c12 (centres unmarked),53.6%
12,CN(C)c1ccc(C(=O)NCCCCCCC(=O)NO)cc1,96.2%
13,CC(=O)Nc1cccc(-n2c(=O)n(C3CC3)c(=O)c3c(Nc4ccc(I)cc4F)n(C)c(=O)c(C)c32)c1,93.7%
14,CCOC(=O)c1ccc(N)cc1,97.4%
15,Cc1ccc(Sc2cncc3sc(C(N)=O)cc23)cc1,96.8%
16,Cl.O=C(O)Cc1cccc(OCCCN(Cc2cccc(C(F)(F)F)c2Cl)CC(c2ccccc2)c2ccccc2)c1,39.4%
17,CC(C)c1onc(-c2c(Cl)cccc2Cl)c1COc1ccc(C=Cc2cccc(C(=O)O)c2)c(Cl)c1,16.5%
18,CN(C)c1ccc(-c2nc3ncc(Cl)c(N4CCN(CC(=O)Nc5nccs5)CC4)c3[nH]2)cc1,97.9%
19,CO/N=C(\C(=O)N[C@@H]1C(=O)N2C(C(=O)O)=C(CSC(=O)c3ccco3)CS[C@H]12)c1csc(N)n1.Cl,115%
20,Cc1cc(=O)[nH]c(=S)[nH]1,101%
21,Cc1cc(OCc2nnc(SC3CCCC3)n2-c2cccnc2)ccc1-c1ccc(S(C)(=O)=O)cc1,94.4%
22,O=c1c(O)c(-c2ccc(O)cc2)oc2cc(O)cc(O)c12,75.1%
23,CC[C@@H]([C@H](C)O)n1ncn(-c2ccc(N3CCN(c4ccc(OC[C@@H]5CO[C@@](Cn6cncn6)(c6ccc(F)cc6F)C5)cc4)CC3)cc2)c1=O,97%
24,c1ccc(Cn2c(-c3ccc(OCC(C4CCNCC4)n4c(-c5ccccc5)nc5ccccc54)cc3)nc3ccccc32)cc1 (centres unmarked),21.2%
25,CC1OC(Oc2c(-c3cc(O)c(O)c(O)c3)oc3cc(O)cc(O)c3c2=O)C(O)C(O)C1O (centres unmarked),74%
26,COc1ccc2cccc(CCNC(C)=O)c2c1,90.6%

row,Compound,Pct of control
1,Nc1cccc(-c2cc3c(Oc4cccc(O)c4)ncnc3[nH]2)c1,90.3%
2,Cc1ccc(Cl)c(Nc2ccccc2C(=O)[O-])c1Cl.[Na+],95.1%
3,O=C1c2cccc(O)c2C(=O)c2c(O)cc(CO)cc21,33.9%
4,CCN(C(=O)c1c(O)c2c(Cl)cccc2n(C)c1=O)c1ccccc1,88.3%
5,Cc1ccc(Nc2nccc(N(C)c3ccc4c(C)n(C)nc4c3)n2)cc1S(N)(=O)=O,84.3%
6,COc1ccc(C2=NC(c3ccc(Cl)cc3)C(c3ccc(Cl)cc3)N2C(=O)N2CCNC(=O)C2)c(OC(C)C)c1 (centres unmarked) [S8065],100%
7,S=c1nc[nH]c2nc[nH]c12,126%
8,CC(=O)O.Cc1cc2c(C(C)C)c(O)c(O)c(C=O)c2c(O)c1-c1c(C)cc2c(C(C)C)c(O)c(O)c(C=O)c2c1O [S2303],26.8%
9,CCOc1ccc(NC(C)=O)cc1,97.7%
10,CC1CN(CC(=O)Nc2ccc3c(c2)Cc2cccc(-c4cc(=O)cc(N5CCOCC5)o4)c2S3)CC(C)O1 (centres unmarked),82.7%
11,O=C(NNc1ccccc1)c1ccncc1,97.3%
12,O=C1O[C@H]([C@@H](O)CO)C(O)=C1O,100%
13,O=C(CCCCCCC(=O)Nc1ccccc1)NO,102%
14,CC(C)c1ccccc1Cc1cc(C(=O)Nc2ccc(S(=O)(=O)c3ccccc3C(C)(C)C)cc2)c(O)c(O)c1O,33.3%
15,O=C(O)CC1CC(c2ccccc2)=NO1 (centres unmarked),86.5%
16,O=c1c(-c2ccc(O)cc2)coc2cc(O)cc(O)c12,102%
17,COC(=O)C1=CO[C@@H](O[C@@H]2O[C@H](CO)[C@@H](O)[C@H](O)[C@H]2O)[C@@H]2C(CO)=CC[C@H]12,90.4%
18,Cc1cc(NC(=O)Nc2ccc(N(C)C)cc2)c2cc(F)cc(F)c2n1,89.3%
19,CN(c1ncccc1CNc1nc(Nc2ccc3c(c2)CC(=O)N3)ncc1C(F)(F)F)S(C)(=O)=O,106%
20,CCC(C)n1ncn(-c2ccc(N3CCN(c4ccc(OCC5COC(Cn6cncn6)(c6ccc(Cl)cc6Cl)O5)cc4)CC3)cc2)c1=O (centres unmarked),88.6%
21,O=C1NC(=O)C(=Cc2ccc3nccc(-c4ccncc4)c3c2)S1,126%
22,COC1CCN(C(=O)c2cc(Cc3n[nH]c(=O)c4ccccc34)ccc2F)CC1,95.8%
23,Cc1cc(Nc2ncnc3ccc(-c4ccc(CNCCS(C)(=O)=O)o4)cc23)ccc1Oc1ccn2ncnc2c1,24.2%
24,c1cc(-c2cnn3cc(-c4ccc(N5CCNCC5)cc4)cnc23)c2cccnc2c1,10.1%
25,O.O.O=c1c(O)c(-c2ccc(O)c(O)c2)oc2cc(O)cc(O)c12,73.1%
